In PubChem BioAssay (NCATS):
Results filed as inconclusive are left out. Entries that show only a call come without a potency. Activity calls are given as the source filed them. Calls follow the shape of the dose curve; as a rule, active = well fitted inhibition curve with a large enough effect; inconclusive = small, poorly fitted or top-dose-only effect; inactive = flat fitted curve, though single readings scatter.

Each molecule was assayed against Calcium and integrin-binding protein 1 (Homo sapiens) (UniProt Q99828) (assay: Primary qHTS for Identification of Calcium Integrin Binding Protein 1 (CIB1) Competitor (AID 1508620;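 also: GST tagged CIB1 binding a fluorescein labelled alphaIIb integrin peptide tracer; top concentration of the series differs between compounds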)). Settings: CIB1-GST / FITC-alphaIIb peptide fluorescence polarization; series mostly up to 114 µM.
Calcium and integrin-binding protein 1 (Homo sapiens), sequence (Q99828 whole entry, looked up): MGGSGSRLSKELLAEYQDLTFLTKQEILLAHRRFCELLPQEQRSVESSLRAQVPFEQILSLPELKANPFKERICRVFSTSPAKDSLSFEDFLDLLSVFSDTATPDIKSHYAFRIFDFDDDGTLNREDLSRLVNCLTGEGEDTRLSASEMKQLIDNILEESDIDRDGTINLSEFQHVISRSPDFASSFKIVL
In short: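 CIB1-GST (1 uM final) and compound incubated 15 min at room temperature before adding FITC-alphaIIb peptide tracer (100 nM final). Competition for binding read by fluorescence polarization (ex 480, em 540) after another 15 min at room temperature.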
For CC(=O)Nc1cc2c(s1)CNCC2, the Potency was “inactive”.
In the case of Oc1cc(NCc2ccc(F)cc2)cc2cccnc12, the Potency is reported as “inactive”.
With CC(C)(C)OC(=O)Cc1nnc(CNC(=O)c2ccccc2)s1 the Potency was “inactive”.
O=c1c(Nc2ccc(Br)c(Br)c2)c(Nc2nnc(-c3ccncc3)s2)c1=O was tested, and the Potency was “inactive”.
Cc1ccc(NS(=O)(=O)c2cccc(C(=O)O)c2)cc1C was tested, and the Potency was “inactive”.
With O=C(O)c1ccc(S(=O)(=O)N[C@H](Cc2c[nH]c3ccccc23)C(=O)O)cc1 the Potency was “inactive”.
With COc1ccc(Nc2nn3c(=O)c4ccccc4nc3s2)cc1 the Potency was “inactive”.
Cc1cccc(-c2ccc3ncnc(NCc4cccnc4)c3c2)c1 was tested, and the Potency was “inactive”.
In the case of O=C1Nc2cc(Cl)ccc2/C1=C\c1cc(Cl)c(O)c(Cl)c1, the Potency is reported as “inactive”.
In the case of C/C(=C\c1ccsc1)C1Nc2cccc3cccc(c23)N1, the Potency is reported as “inactive”.
For CC1=C(C(=O)c2ccccc2)C(c2ccccc2Cl)N=C(Nc2nc3ccccc3o2)N1 (stereo not given), the Potency was “inactive”.
For Cc1ccccc1-c1nc(NCc2ccc(-c3cccnc3)cc2)c2ccccc2n1, the Potency was “inactive”.
In the case of Cc1cc(C)n2ncc(C(=O)Nc3cccc(C(F)(F)F)c3)c2n1, the Potency is reported as “inactive”.
With O=S1(=O)N=C(Oc2cccc(C(F)(F)F)c2)c2ccccc21 the Potency was “inactive”.
With CC(=O)Nc1sc2c(c1-c1nc3ccccc3s1)CN(C(C)C)C2 the Potency was “inactive”.
For COc1ccc(C2Nc3ccccc3C(=O)N2CCc2ccc(Cl)cc2Cl)cc1COc1ccc(NC(C)=O)cc1 (stereo not given), the Potency was “inactive”.
In the case of Cc1nnc(-c2cnn(C)c2N)n1CCCn1cccc1, the Potency is reported as “inactive”.
Cc1c(C(=O)OCC2CCCO2)[nH]c2c1C(=O)CCC2 (stereo not given) was tested, and the Potency was “inactive”.
In the case of Oc1ccc(CNc2ccc3ccccc3n2)c2cccnc12, the Potency is reported as “inactive”.
For O=S(=O)(c1ccc2c(c1)OCCO2)N1CCN(S(=O)(=O)c2cccc[n+]2[O-])CC1, the Potency was “inactive”.
With Cn1nnnc1Sc1ncnc2scc(-c3cccc(Cl)c3)c12 the Potency was “inactive”.
In the case of Cc1noc(C)c1-c1csc(N2CCC(C(N)=O)CC2)n1, the Potency is reported as “inactive”.
With N#Cc1c(-c2ccc3ccccc3c2)no[n+]1[O-] the Potency was “inactive”.
With Cn1c2cc(B(O)O)sc2c2cnn(Cc3ccc(F)cc3F)c(=O)c21 the Potency was “inactive”.
In the case of FC(F)(F)c1ccccc1-c1nc(NCc2ccc(-c3cccnc3)cc2)c2sccc2n1, the Potency is reported as “inactive”.
For C=CCNc1oc(-c2cccnc2)nc1C#N, the Potency was “inactive”.
For O=C(Nc1ccc(Cl)c(C(F)(F)F)c1)Nc1nnc(-c2ccncc2)s1, the Potency was “inactive”.
With O=C1CCc2cc([S+](=O)([O-])Nc3ccc(N[S+](=O)([O-])c4ccc5c(c4)CCC(=O)N5)cc3)ccc2N1 the Potency was “inactive”.
In the case of Cc1cc(C)n2ncc(C(=O)Nc3ccc(C#N)cc3)c2n1, the Potency is reported as “inactive”.
O=C1Nc2ccccc2/C1=C\c1ccc(C(=O)O)cc1 was tested, and the Potency was “inactive”.
With OC(c1ccccc1)(c1ccccc1)c1cnc2ccccn12 the Potency was “inactive”.
With Cc1cnc(-c2ccccc2C(C)C)nc1NCc1ccc(-c2cccnc2)cc1 the Potency was “inactive”.
In the case of CCOc1ccc(CCNC(=O)C2CCCCC2)cc1OCC, the Potency is reported as “inactive”.
With COc1ccc(C2Nc3ccccc3C(=O)N2Cc2ccccc2C(F)(F)F)cc1COc1ccc(NC(C)=O)cc1 (stereo not given) the Potency was “inactive”.
With FC(F)(F)c1ccc(N2CCN(C(=S)Nc3ccccn3)CC2)cc1 the Potency was “inactive”.
With O=C(NNC(=O)c1cc2ccccc2[nH]1)OCc1ccccc1 the Potency was “inactive”.
In the case of NC(=O)C1CCN(c2nc(-c3ccc4occc(=O)c4c3)cs2)CC1, the Potency is reported as “inactive”.
With O=C(O)c1ccc(CSc2nnc(-c3cccc([S+](=O)([O-])NC4CCCC4)c3)n2-c2ccccc2)cc1 the Potency was “inactive”.
For O=C1CCCC2=C1C(c1[nH]ncc1Cl)N=C(Nc1nc3ccccc3s1)N2 (stereo not given), the Potency was “inactive”.
In the case of CC(=O)N1CCN(c2ccc(NCc3ccc(-c4ccc(Br)cc4)o3)cc2)CC1, the Potency is reported as “inactive”.
